Data as given in PubChem BioAssay AID1159580 (chemical genetic matrix, 2015).
In all, about 5,500 compounds went through this assay and about 2,000 (36%) were called active. About 18% were inconclusive and are not listed. No stated cut-off is given here; in the data, active means normalized growth mostly below about 0.91 (no sharp cut-off); inconclusive means no clear call, values can overlap the other calls; inactive means mostly above about 0.92. Some of the results follow.

Assay: chemical genetic growth profiling, strain panel (AID 1159580);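 further: tested at 20 µM; growth read once vehicle control cultures reached saturation at 30 °C; 1 = growth at the plate median or of vehicle wells; lower values mean less growth of the strain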
Conditions: growth OD

Measured: normalized growth

C=C[C@@](C)(O)CCC1C(=C)C[C@H](O)C2C(C)(C)CCCC12C (some centres not stated)
inactive: S. cerevisiae deletion strains, locus YJR075W, strain HOC1, active compounds read low 1.01 | S. cerevisiae deletion strains, locus YKL009W, strain mrt4, active compounds read low 1.01 | S. cerevisiae deletion strains, locus YKL068W, active compounds read low 1.01 | S. cerevisiae deletion strains, locus YKL085W, strain MDH1 (second series), active compounds read low 1.02 | S. cerevisiae deletion strains, locus YKL085W, strain MDH1, active compounds read low 1.02 | S. cerevisiae deletion strains, locus YKL160W, strain elf1, active compounds read low 0.981 | S. cerevisiae deletion strains, locus YKL190W, strain CNB1, active compounds read low 1.01 | S. cerevisiae deletion strains, locus YKR001C, strain vps1, active compounds read low 1.01 | S. cerevisiae deletion strains, locus YKR026C, strain gcn3, active compounds read low 0.992 | S. cerevisiae deletion strains, locus YKR091W, strain srl3, active compounds read low 0.991 | S. cerevisiae deletion strains, locus YLL001W, strain dnm1, active compounds read low 0.97 | S. cerevisiae deletion strains, locus YLL026W, active compounds read low 0.998 | S. cerevisiae deletion strains, locus YLL041C, strain sdh2, active compounds read low 0.984 | S. cerevisiae deletion strains, locus YLR027C, strain aat2, active compounds read low 0.995 | S. cerevisiae deletion strains, locus YLR039C, strain RIC1, active compounds read low 0.949 | S. cerevisiae deletion strains, locus YLR058C, strain SHM2, active compounds read low 1.01 | S. cerevisiae deletion strains, locus YLR102C, strain apc9, active compounds read low 1.03 | S. cerevisiae deletion strains, locus YLR113W, strain HOG1, active compounds read low 0.867 | S. cerevisiae deletion strains, locus YLR221C, strain rsa3, active compounds read low 0.968 | S. cerevisiae deletion strains, locus YLR258W, strain gsy2, active compounds read low 0.983 | S. cerevisiae deletion strains, locus YLR262C, strain YPT6 (second series), active compounds read low 0.876 | S. cerevisiae deletion strains, locus YLR262C, strain YPT6, active compounds read low 0.943 | S. cerevisiae deletion strains, locus YLR268W, strain sec22, active compounds read low 1.01 | S. cerevisiae deletion strains, locus YLR320W, strain mms22, active compounds read low 0.946 | S. cerevisiae deletion strains, locus YLR330W, strain CHS5, active compounds read low 1.01 | S. cerevisiae deletion strains, locus YLR342W, strain FKS1 (second series), active compounds read low 0.985 | S. cerevisiae deletion strains, locus YLR342W, strain FKS1, active compounds read low 0.976 | S. cerevisiae deletion strains, locus YLR357W, strain rsc2, active compounds read low 1.01 | S. cerevisiae deletion strains, locus YLR370C, strain arc18, active compounds read low 0.976 | S. cerevisiae deletion strains, locus YLR371W, strain rom2, active compounds read low 1.04 | S. cerevisiae deletion strains, locus YLR384C, strain iki3, active compounds read low 0.98 | S. cerevisiae deletion strains, locus YLR418C, strain cdc73, active compounds read low 0.994 | S. cerevisiae deletion strains, locus YML016C, strain PPZ1, active compounds read low 1 | S. cerevisiae deletion strains, locus YML032C, strain rad52, active compounds read low 1.05 | S. cerevisiae deletion strains, locus YML120C, strain ndi1, active compounds read low 0.99 | S. cerevisiae deletion strains, locus YML124C, strain tub3, active compounds read low 1.02 | S. cerevisiae deletion strains, locus YMR058W, strain fet3, active compounds read low 0.995 | S. cerevisiae deletion strains, locus YMR078C, strain ctf18, active compounds read low 1.03 | S. cerevisiae deletion strains, locus YMR125W, strain sto1, active compounds read low 1.01 | S. cerevisiae deletion strains, locus YMR129W, active compounds read low 0.985 | S. cerevisiae deletion strains, locus YMR205C, strain PFK2, active compounds read low 0.934 | S. cerevisiae deletion strains, locus YMR223W, strain ubp8, active compounds read low 1.02 | S. cerevisiae deletion strains, locus YMR231W, strain pep5, active compounds read low 0.999 | S. cerevisiae deletion strains, locus YMR263W, strain SAP30, active compounds read low 1.01 | S. cerevisiae deletion strains, locus YMR307W, strain GAS1, active compounds read low 1.01 | S. cerevisiae deletion strains, locus YNL067W, strain RPL9B, active compounds read low 0.996 | S. cerevisiae deletion strains, locus YNL071W, strain lat1, active compounds read low 0.928 | S. cerevisiae deletion strains, locus YNL128W, strain TEP1, active compounds read low 1.01 | S. cerevisiae deletion strains, locus YNL153C, strain GIM3, active compounds read low 1.01 | S. cerevisiae deletion strains, locus YNL183C, strain NPR1, active compounds read low 0.923 | S. cerevisiae deletion strains, locus YNL209W, strain ssb2, active compounds read low 0.998 | S. cerevisiae deletion strains, locus YNL233W, strain BNI4, active compounds read low 1.02 | S. cerevisiae deletion strains, locus YNL248C, strain rpa49, active compounds read low 0.984 | S. cerevisiae deletion strains, locus YNL250W, strain rad50, active compounds read low 1.03 | S. cerevisiae deletion strains, locus YNL271C, strain bni1, active compounds read low 1.03 | S. cerevisiae deletion strains, locus YNL298W, strain CLA4, active compounds read low 1.02 | S. cerevisiae deletion strains, locus YNL307C, strain MCK1, active compounds read low 1 | S. cerevisiae deletion strains, locus YNL322C, strain KRE1 (second series), active compounds read low 0.986 | S. cerevisiae deletion strains, locus YNL322C, strain KRE1, active compounds read low 1.01 | S. cerevisiae deletion strains, locus YNR049C, strain mso1, active compounds read low 0.994 | S. cerevisiae deletion strains, locus YNR052C, strain pop2, active compounds read low 1.02 | S. cerevisiae deletion strains, locus YOL006C, strain TOP1, active compounds read low 0.935 | S. cerevisiae deletion strains, locus YOL012C, strain htz1 1.27 | S. cerevisiae deletion strains, locus YOL147C, strain pex11, active compounds read low 1.02 | S. cerevisiae deletion strains, locus YOR001W, strain rrp6, active compounds read low 0.984 | S. cerevisiae deletion strains, locus YOR061W, strain CKA2, active compounds read low 1.01 | S. cerevisiae deletion strains, locus YOR069W, strain VPS5, active compounds read low 1.01 | S. cerevisiae deletion strains, locus YOR070C, strain gyp1, active compounds read low 0.986 | S. cerevisiae deletion strains, locus YOR080W, strain dia2, active compounds read low 0.998 | S. cerevisiae deletion strains, locus YOR083W, strain WHI5, active compounds read low 0.964 | S. cerevisiae deletion strains, locus YOR106W, strain vam3, active compounds read low 0.978 | S. cerevisiae deletion strains, locus YOR136W, strain idh2, active compounds read low 1.03 | S. cerevisiae deletion strains, locus YOR144C, strain elg1, active compounds read low 1.02 | S. cerevisiae deletion strains, locus YOR184W, strain ser1, active compounds read low 1.01 | S. cerevisiae deletion strains, locus YOR231W, strain MKK1, active compounds read low 0.923 | S. cerevisiae deletion strains, locus YOR265W, strain rbl2, active compounds read low 0.992 | S. cerevisiae deletion strains, locus YOR270C, strain vph1, active compounds read low 0.886 | S. cerevisiae deletion strains, locus YOR290C, strain snf2, active compounds read low 0.934 | S. cerevisiae deletion strains, locus YOR316C, strain cot1, active compounds read low 1.03 | S. cerevisiae deletion strains, locus YPL051W, strain arl3, active compounds read low 0.975 | S. cerevisiae deletion strains, locus YPL055C, strain LGE1, active compounds read low 1.01 | S. cerevisiae deletion strains, locus YPL078C, strain atp4, active compounds read low 0.978 | S. cerevisiae deletion strains, locus YPL106C, strain sse1, active compounds read low 1.03 | S. cerevisiae deletion strains, locus YPL240C, strain hsp82, active compounds read low 0.984 | S. cerevisiae deletion strains, locus YPL241C, strain CIN2, active compounds read low 1.01 | S. cerevisiae deletion strains, locus YPL256C, strain CLN2, active compounds read low 0.953 | S. cerevisiae deletion strains, locus YPR119W, strain clb2, active compounds read low 1.03 | S. cerevisiae deletion strains, locus YPR141C, strain kar3, active compounds read low 1.03 | S. cerevisiae deletion strains, locus YPR163C, strain tif3, active compounds read low 1.02 | S. cerevisiae deletion strains, locus YPR167C, strain met16, active compounds read low 1.02 | S. cerevisiae deletion strains, strain wtn01, active compounds read low 1.02 | S. cerevisiae strains, strain wild type, active compounds read low 1.01
